In the library only some 4% were active in any assay of this set; here they are far more common.
Peg3 prom inh: inhibitors of Peg3 promoter; HeLa PEG-Prom luciferase reporter, luminescence, overnight; inhibition, % at 20 µM; AID 588405; hit rate 1.7% among 360,000;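 active = inhibition of at least 50% at 20 µM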
HIF-2a block: HIF-2a inhibition; 786-0 RCC cells HIF-2a reporter, luciferase luminescence, overnight; inhibition, % at 18.8 µM; hit rate 0.72% among 360,000; AID 624352;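 active = inhibition of the luminescence signal of 40% or more relative to plate controls, in a single-dose primary screen at 18.75 µM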
TROY signal inh: TROY signaling inhibition; hit rate 0.98% among 360,000; Q293 LMP1-TROYcd NF-kB luciferase reporter, 4 h; AID 1347056; inhibition, % at 10 µM;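 active = compounds whose plate-normalised and pattern-corrected inhibition of the luciferase reporter signal at the single screening dose is 50% or more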
TWEAK-Fn14 inh: TWEAK-Fn14 signaling inhibition | TWEAK-stimulated Fn14 reporter cells, luciferase luminescence, 8 h | inhibition, % at 10 µM | hit rate 2% among 360,000; in the data active = inhibition above about 50%
CF NFkB inh: blocks PAF-induced NF-kB reporter in cystic fibrosis cells. KKLEB NF-kB-GFP reporter, GFP fluorescence overnight. inhibition, % at 5 µM. hit rate 0.86% among 360,000. AID 588850;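 active = at least 50% inhibition at 5 µM, scaled per plate between neutral and stimulator controls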;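 note: PAF is a Pseudomonas aeruginosa culture filtrate used as stimulus; plate controls were PAF-stimulated DMSO wells for no effect and unstimulated DMSO wells for full effect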
KKLEB tox: CF airway cell cytotoxicity counter-screen; KKLEB CF airway cells viability, ATPlite luminescence, overnight; hits give low values; cells stimulated with P. aeruginosa culture filtrate; hit rate 0.36% among 360,000; activity change (cytotoxicity), % at 5 µM;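 active = corrected activity change at or below -50% at 5 µM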
Active calls of the source: *; . = no result given.

SMILES	Peg3 prom inh	HIF-2a block	TROY signal inh	TWEAK-Fn14 inh	CF NFkB inh	KKLEB tox
Cn1c(SCC(=O)N/N=C/c2cc([N+](=O)[O-])ccc2O)nnc1-c1ccccc1	19	3	11	13	4	8
N/C(=N\OC(=O)c1ccc(Cl)c([N+](=O)[O-])c1)c1ccccc1	75*	-20	-21	-26	-10	0
S=C(NNc1ccnc2cc(Cl)ccc12)Nc1ccc(Cl)cc1Cl	52*	-21	19	7	-34	12
O=[N+]([O-])c1cc(Cc2ccccc2)cc(C=Nc2ccc(N3CCOCC3)cc2)c1O	5	32	29	8	40	32
COc1cc(C(=O)N/N=C/c2cccc(Oc3ccccc3)c2)ccc1O	-32	-4	-14	-12	14	-13
N#CCCn1cc(/C=N/NC(N)=S)c(-c2ccc(-c3ccccc3)cc2)n1	31	15	13	51*	-13	6
O=C(Nc1ccc(NC(=O)C2CC2)nc1)c1ccccn1	-34	-23	13	62*	2	8
CC(C)c1ccc(/C=N/NC(=O)c2ccc(-n3cnnn3)cc2)cc1	5	-6	26	65*	-8	2
O=C(CN1CCS(=O)(=O)CC1)N/N=C/c1cccc(C(F)(F)F)c1	-3	11	8	0	-22	14
COc1ccc(/C=C2/SC(=O)N(CCC(=O)Nc3ccccc3)C2=O)cc1OC	10	-10	-9	-14	60*	-54*
CCC(C)(C)NC(=O)Cc1ccc(C)cc1	-3	-6	-23	-29	-10	10
Cc1ccc2[nH]c3c(=O)n(CC(=O)Nc4ccccc4N4CCN(C)CC4)ncc3c2c1	53*	-4	7	29	16	-7
Cc1ccc(-c2csc(NC(=O)CSc3nc4ccccc4c(=O)n3CCCN(C)C)n2)cc1	70*	-40	-16	-31	0	-19
c1csc(CNc2ncnc3ccc(-c4ccc5c(c4)OCO5)cc23)c1	30	29	15	-24	27	-24
CCCCN1CC(COCc2ccccc2)Oc2cccc(OCCN3C(=O)[C@@H]4[C@H](C3=O)C3C=C[C@H]4C3)c2S1(=O)=O (some centres not stated)	59*	-14	18	42	43	-5
COC(=O)c1ccc(C(NC(=O)c2cccnc2)NC(=O)c2cccnc2)cc1	19	3	32	59*	8	4
O=C(COC(=O)c1ccccc1)NCc1ccco1	-7	-3	-4	-1	9	-94*
Cc1cc2nc(-c3ccc(SCC(=O)Nc4nccs4)nc3)[nH]c2cc1C	14	-155	-22	-46	58*	-59*
O=C(Nc1nc(-c2ccc(S(=O)(=O)N3CCCC3)cc2)cs1)c1cccs1	19	-10	53*	55*	1	-2
OCC[C@@H]1C[C@@H](O)[C@H](O)[C@@]2(CCc3ccccc3CO2)O1	8	2	-4	8	4	2
Cc1onc(-c2c(F)cccc2Cl)c1C(=O)OCC(=O)c1c[nH]c2ccccc12	22	17	28	58*	6	-2
CC[n+]1c(/C=C/c2ccc(N(C)C)cc2)ccc2ccccc21	49	-41	74*	71*	-35	-13
Cc1ccc(C)c(S(=O)(=O)N2CCCN(C)CC2)c1	15	13	-7	18	7	0
COc1ccc(OC)c2sc(N(CCN(C)C)C(=O)c3ccc4ccccc4c3)nc12	-6	1	0	-16	8	-6
Nc1ccc2ccccc2c1[N+](=O)[O-]	19	2	-2	-1	-7	-14
SMILES	Peg3 prom inh	HIF-2a block	TROY signal inh	TWEAK-Fn14 inh	CF NFkB inh	KKLEB tox
Cc1[nH]nc(-c2ccc(O)cc2O)c1-c1ccc(Cl)cc1	30	19	38	27	-2	1
O=S(=O)(c1ccccc1)N1CCN(c2cccc(Cl)c2)CC1	3	-1	-10	-2	-14	14
Cc1cc(N2CCOCC2)n2ncc(-c3ccc(Cl)cc3)c2n1	-167	-102	79*	82*	3	-8
COc1ccc(S(=O)(=O)Nc2ccccc2OC)cc1NC(=O)c1cc2ccccc2oc1=O	-131	-189	-51	13	58*	-55*
Cc1ccc2c(CN3CCN(c4ccc(Cl)c(Cl)c4)CC3)cc(=O)oc2c1	12	19	17	-18	1	3
COc1ccc(-c2cc3ccc(F)cc3cn2)cc1	-205	-183	-15	50*	-38	-13
Cc1ccc(NS(=O)(=O)c2cc(C(=O)OCC(=O)NCC3CCCO3)ccc2C)cc1 (configuration not stated)	15	13	8	-13	-2	0
CNS(=O)(=O)c1cccc(C(=O)OCC(=O)c2cc(C)n(CC3CCCO3)c2C)c1 (configuration not stated)	-126	-140	47	37	21	-31
COc1ccc(N2CCN(C(=O)c3[nH]c4ccc(OC)cc4c3C)CC2)cc1	17	16	6	12	-2	16
COc1ccccc1C(CCNCc1ccccc1)c1ccc(OC(C)C)cc1 (configuration not stated)	100*	25	-13	-4	4	-3
O=C(NCc1ccccc1F)c1ccc2c(c1)OCO2	-36	-23	4	34	-3	12
O=C(NC1CCCCC1)NC1CC2CCC(C1)N2Cc1nnnn1Cc1ccc2c(c1)OCO2 (configuration not stated)	6	7	.	87*	13	1
COc1cc(OC)c2c(-c3cccc(-c4ccc(C(C)=O)cc4)c3)cc(=O)oc2c1	-12	1	56*	77*	55*	-6
Cc1ccc(NC(=O)CSc2nc3c([nH]c4ccccc43)c(=O)n2C)cc1	54*	10	-15	-2	2	6
O=C(CCNC(=O)C1CCN(S(=O)(=O)c2ccc(F)cc2)CC1)NCc1ccc(F)cc1	-2	14	-9	-5	3	-4
O=C1Nc2ccc(Br)cc2C12NNc1ccccc1O2 (configuration not stated)	67*	-26	-13	6	-83	7
O=C(/C=C/c1ccncc1)c1ccc2c(c1)OCCO2	105*	3	29	-5	10	-16
O=C(O)c1ncc(-c2ccccc2)cn1	1	-1	-7	1	10	-12
CN(C)CCCNC(=O)c1ccccn1	10	10	-7	3	20	10
Cc1cc(C)c2c(=N)c3ccccc3n(CCCCCCCCn3c4ccccc4c(=N)c4c(C)cc(C)nc43)c2n1	105*	0	-8	-39	-82	8
CN(C)c1cccc2c(S(=O)(=O)Nc3ccccn3)cccc12	-1	3	62*	84*	18	-14
O=C(NC12CC3CC(CC(C3)C1)C2)c1ccco1	9	6	-3	10	-4	5

High-throughput results as filed in PubChem BioAssay.
